High-throughput results (PubChem BioAssay)
The list is not random: actives were taken first. Their share in the collection is about 12%.
OTUD3 block – blocks human OTUD3 ubiquitin-rhodamine cleavage. Q5T2D3. purified OTUD3, Ub-rhodamine fluorescence, 2 h. inhibition, % at 25 µM. 47,000 tested, 0.7% active
USP30 inh – human USP30 deubiquitinase inhibition; Q70CQ3; purified USP30, Ub-rhodamine cleavage fluorescence; inhibition, % at 25 µM; 47,000 tested, 5.3% active; AID 1645860
USP17 inh – inhibitors of human USP17 deubiquitinase | A8MUK1 | purified USP17, Ub-rhodamine cleavage fluorescence, 3 h | inhibition, % at 50 µM | 47,000 tested, 6.5% active
USP28 block – blocks human USP28 ubiquitin-rhodamine cleavage; purified USP28, Ub-rhodamine cleavage fluorescence, 30 min; inhibition, % at 25 µM; AID 1645857; Q96RU2; 47,000 tested, 3% active
An asterisk follows results filed as active; · = not tested or not shown. No stated cut-off is given here; in the data, active means inhibition above about 30%; inactive means the rest.

SMILES	OTUD3 block	USP30 inh	USP17 inh	USP28 block
CN(C)C(=O)CN1C[C@H]2CCN(Cc3ccccc3)CC[C@H]2S1(=O)=O	-0.2	-3.1	-5.4	-8.3
COc1ccc([N+](=O)[O-])cc1NC(=O)COC(=O)c1ccc2[nH]c3c(c2c1)CCCC3	61.8*	59.5*	70.9*	63.2*
Cc1ccc(CNC(=O)Cn2c(=O)n(CCCC(=O)NCc3ccc(F)cc3)c(=O)c3ccccc32)cc1	24.3	17.9	33.4*	13.1
COc1ccc(C2CC(c3ccc(OC)cc3)n3ncnc3N2C(=O)C2CC2)cc1 (centres undefined)	7.0	37.5*	9.5	10.1
CCN1CC[C@@]2(C(=O)Nc3cccnc3)CCN(C(=O)NC(C)C)CC[C@@H]12	-2.9	2.5	-12.3	-3.3
Cc1cccc(OCCn2c(CCNC(=O)C3CCCCC3)nc3ccccc32)c1	14.2	78.7*	41.7*	11.4
COc1ccccc1-c1nc2c3c(C)c(C)n(CCCN(C)C)c3ncn2n1	-12.6	-92.3	-14.9	-10.9
O=C(O)CCc1nc2ncccc2c(=O)n1Cc1ccccc1	1.4	9.7	5.3	0.4
O=C(Cn1cnc(-c2noc(-c3ccncc3)n2)c1)N1CCN(c2ccccc2F)CC1	12.9	52.3*	11.2	4.8
COc1ccc(CC(=O)N2CCN=C2SCc2cccc([N+](=O)[O-])c2)cc1OC	-0.6	12.7	-11.6	-1.7
COc1ccc(C2c3[nH]c4ccccc4c3C[C@@H]3C(=O)N(CCCO)CC(=O)N23)cc1OC (some centres undefined)	4.0	-34.3	-4.3	-11.9
COc1ccccc1/C=C(\C(=O)N1CCN(c2ccccc2F)CC1)c1ccccc1	18.5	19.4	5.8	17.2
NS(=O)(=O)c1cc(C(=O)OCC(=O)c2ccc3c(c2)OCCO3)ccc1Cl	-6.3	-11.5	-28.3	69.9*
O=C(c1ccc(Cl)cc1)N(Cc1ccccn1)c1nc2ccc(F)cc2s1	9.7	23.9	11.4	9.2
COC(=O)c1ccc(Cn2cnc3ccc(F)cc3c2=O)o1	4.6	28.4	10.8	86.6*
CSc1ccc(CNC(=O)Cn2nc(C)c3c(C)n(-c4ccccc4)nc3c2=O)cc1	19.7	10.4	40.0*	9.2
CN(C)c1nc(C(=O)NCCc2ccc(Cl)cc2)nc2c1cnn2C	-9.5	-17.5	-18.0	11.1
CCc1[nH]c(=O)cc2cc(OC)c(OC)cc12	92.2*	81.7*	94.4*	96.8*
CCOC(=O)c1cccc(NC(=O)c2ccc(S(=O)(=O)N3CCN(C)CC3)cc2)c1	-1.1	-2.2	·	30.7*
CC1Oc2ccccc2C(=O)N(Cc2ccccc2)C1=O (centres undefined)	21.5	31.7*	19.9	32.6*
Cc1ccccc1NC(=O)C(NS(=O)(=O)c1ccc2c(c1)OCCO2)C(C)C (centres undefined)	-10.2	7.4	39.8*	-0.4
COc1ccc(-c2ocnc2C(=O)Nc2ccc(C)c(F)c2)cc1	-9.1	·	-2.3	·
Cc1ccc(CNC(=O)c2cnc(N3CCN(C)CC3)nc2C)cc1	10.9	19.6	10.9	6.6
O=c1[nH]c2ccccc2n1C1CCN(S(=O)(=O)c2ccc3c(c2)OCCO3)CC1	-7.0	-1.5	0.6	-7.0
COc1cc(C(C(=O)NC(C)(C)C)N(Cc2ccccc2Cl)C(=O)c2cccc(-n3cnnn3)c2)cc(OC)c1OC (centres undefined)	-12.3	-8.6	-1.2	-5.3
SMILES	OTUD3 block	USP30 inh	USP17 inh	USP28 block
COc1ccc(-c2cc3ncnc(NC(C)c4ccco4)c3s2)cc1 (centres undefined)	5.9	-20.8	58.3*	21.1
CCN1CC2(CC1=O)CN(C(=O)Cc1ccccc1)CCN(C(=O)C(C)C)C2 (centres undefined)	11.5	13.0	11.1	6.5
Cc1[nH]c(C)c(S(=O)(=O)Nc2ccccc2F)c1C(=O)N1CCCC1	8.6	15.4	3.1	11.8
Nc1c(-c2nc(-c3ccc4c(c3)OCO4)cs2)nnn1-c1ccccc1	-1.2	15.3	64.9*	7.3
COc1ccc(C(=O)Nc2cccc(S(=O)(=O)NC3=NCCCCC3)c2)cc1	-9.5	-9.2	-4.4	39.9*
NS(=O)(=O)c1ccc(NC(=O)COC(=O)c2sc3cc(F)ccc3c2Cl)cc1	15.3	40.9*	22.6	34.0*
Cn1c(CCC(=O)Nc2ccc3c(c2)CCC3)nc2cc(S(=O)(=O)N3CCOCC3)ccc21	-7.3	32.6*	47.7*	6.0
O=C(COC(=O)c1ccc(CN2CCCC2=O)cc1)c1ccc2c(c1)OCCO2	-4.6	-24.6	9.3	89.7*
COCCCn1c(C(=O)NCc2ccc(F)cc2)cc2c(=O)n3ccccc3nc21	-2.6	-25.5	37.8*	-14.2
O=C(Cc1cccc2ccccc12)NCc1ccc2[nH]c3c(c2c1)CCCC3	-28.9	-160.1	-5.0	-25.4
COc1ccc(OC)c(C(=O)Nc2ccc3c(c2)NC(=O)C(C)O3)c1 (centres undefined)	-4.6	-1.0	0.4	0.1
COc1ccccc1OCCCCn1c(C2CC(=O)N(c3ccccc3F)C2)nc2ccccc21 (centres undefined)	5.3	39.0*	29.1	8.8
Cc1ccc(NC(=O)c2cn(Cc3ccccc3)nc2-c2cccnc2)cc1	-2.0	8.2	-3.8	31.8*
Cc1cc(C(=O)C(=O)Nc2cccc(Cl)c2)c(C)n1-c1ccc(F)cc1	0.8	1.2	-13.3	1.5
COc1ccc([C@H]2N(C(=O)c3cccc4ncccc34)CCC[C@]23CCC(=O)N3)cc1	2.0	·	-6.4	·
CCc1ccc(OCCn2c(CCNC(=O)C3CCCCC3)nc3ccccc32)cc1	17.9	27.5	5.8	16.8
CCOc1ccc(NC(=O)CSCc2nc(-c3ccc(OC)c(OC)c3)no2)cc1	12.9	-13.6	47.0*	20.1
Cc1nn(-c2ccc(Cl)cc2)c2[nH]c(=O)c(CNc3ccccc3)cc12	12.2	-13.8	39.6*	4.8
CCN(c1ccccc1)S(=O)(=O)c1cc2[nH]c3c(c2cc1C)C(=O)CC(C)(C)C3	2.7	18.2	32.9*	5.6
Cc1ccc(NC(=O)CC(c2ccccc2C)n2cccc2)cc1F (centres undefined)	-11.8	-59.3	-28.9	-16.5
COc1ccc(-c2cc(C(=O)NCCC3=CCCCC3)nn2C2CCS(=O)(=O)C2)cc1 (centres undefined)	9.8	16.8	27.2	43.4*
COc1cc2cc(C(=O)NCc3cccnc3)[nH]c2cc1OC	-1.3	1.3	2.9	-2.7
O=C(c1cscn1)N1CCCC(c2cc3ncccc3cn2)C1 (centres undefined)	-4.4	-6.2	-2.6	-1.7
Cc1nn(-c2ccc(C(=O)/C=C3\NCCc4cc5c(cc43)OCO5)cc2)c(C)c1Cl	-15.7	-137.9	-18.4	-17.7
COc1ccc(OCCn2c(C3CC(=O)N(c4cccc(C)c4)C3)nc3ccccc32)cc1 (centres undefined)	6.5	34.0*	76.1*	7.2
SMILES	OTUD3 block	USP30 inh	USP17 inh	USP28 block
O=[N+]([O-])c1c(Cl)cccc1-c1c[nH]cc1Cl	5.0	2.5	7.7	47.9*
COc1ccc(CC(=O)N(Cc2nc3nc(C)cc(C)n3n2)c2cccc(C)c2)cc1	6.1	3.3	7.6	5.2
Cc1ccc(NC(=O)N2CCC(c3nc4cccnc4n3C)C2)cc1C (centres undefined)	-9.4	-25.6	-8.0	-2.1
O=C(Cn1cnc(NC(=O)c2ccccc2)n1)Nc1cccc(F)c1	-7.8	-19.7	-7.2	-5.1
CCN(c1ccccc1)S(=O)(=O)c1ccc(C(=O)Nc2cccc(NC(C)=O)c2)cc1	-17.3	-25.0	-15.8	-8.3
O=S(=O)(Nc1nnc(C2CC2)s1)c1cccc2nonc12	0.9	·	37.2*	·
CCCn1c(-c2ccc(F)cc2)cn2c(-c3ccccc3)c(-c3ccccc3)nc12	-6.4	-7.9	17.3	-3.3
